Screening data: PubChem, National Center for Advancing Translational Sciences (NCATS)
Most compounds without a hit are left out; they make up all but 10% or so of the library.
BAZ2B block: blocks human BAZ2B | AlphaScreen BAZ2B-H3K14Ac peptide displacement | 4.4% of 360,000 active | Potency, µM (titrated, usually from 114 µM), without a hit: at the highest dose activity change, negative = inhibition, actives largely listed as inhibitors | Q9UIF8 | AID 504333; note: potency is the fitted concentration of half-maximal effect; % is set by controls: 0 for no effect and ±100 for the full control effect; nearly all actives have a fitted effect of over 60% in size
Target sequence (Q9UIF8 whole entry, looked up): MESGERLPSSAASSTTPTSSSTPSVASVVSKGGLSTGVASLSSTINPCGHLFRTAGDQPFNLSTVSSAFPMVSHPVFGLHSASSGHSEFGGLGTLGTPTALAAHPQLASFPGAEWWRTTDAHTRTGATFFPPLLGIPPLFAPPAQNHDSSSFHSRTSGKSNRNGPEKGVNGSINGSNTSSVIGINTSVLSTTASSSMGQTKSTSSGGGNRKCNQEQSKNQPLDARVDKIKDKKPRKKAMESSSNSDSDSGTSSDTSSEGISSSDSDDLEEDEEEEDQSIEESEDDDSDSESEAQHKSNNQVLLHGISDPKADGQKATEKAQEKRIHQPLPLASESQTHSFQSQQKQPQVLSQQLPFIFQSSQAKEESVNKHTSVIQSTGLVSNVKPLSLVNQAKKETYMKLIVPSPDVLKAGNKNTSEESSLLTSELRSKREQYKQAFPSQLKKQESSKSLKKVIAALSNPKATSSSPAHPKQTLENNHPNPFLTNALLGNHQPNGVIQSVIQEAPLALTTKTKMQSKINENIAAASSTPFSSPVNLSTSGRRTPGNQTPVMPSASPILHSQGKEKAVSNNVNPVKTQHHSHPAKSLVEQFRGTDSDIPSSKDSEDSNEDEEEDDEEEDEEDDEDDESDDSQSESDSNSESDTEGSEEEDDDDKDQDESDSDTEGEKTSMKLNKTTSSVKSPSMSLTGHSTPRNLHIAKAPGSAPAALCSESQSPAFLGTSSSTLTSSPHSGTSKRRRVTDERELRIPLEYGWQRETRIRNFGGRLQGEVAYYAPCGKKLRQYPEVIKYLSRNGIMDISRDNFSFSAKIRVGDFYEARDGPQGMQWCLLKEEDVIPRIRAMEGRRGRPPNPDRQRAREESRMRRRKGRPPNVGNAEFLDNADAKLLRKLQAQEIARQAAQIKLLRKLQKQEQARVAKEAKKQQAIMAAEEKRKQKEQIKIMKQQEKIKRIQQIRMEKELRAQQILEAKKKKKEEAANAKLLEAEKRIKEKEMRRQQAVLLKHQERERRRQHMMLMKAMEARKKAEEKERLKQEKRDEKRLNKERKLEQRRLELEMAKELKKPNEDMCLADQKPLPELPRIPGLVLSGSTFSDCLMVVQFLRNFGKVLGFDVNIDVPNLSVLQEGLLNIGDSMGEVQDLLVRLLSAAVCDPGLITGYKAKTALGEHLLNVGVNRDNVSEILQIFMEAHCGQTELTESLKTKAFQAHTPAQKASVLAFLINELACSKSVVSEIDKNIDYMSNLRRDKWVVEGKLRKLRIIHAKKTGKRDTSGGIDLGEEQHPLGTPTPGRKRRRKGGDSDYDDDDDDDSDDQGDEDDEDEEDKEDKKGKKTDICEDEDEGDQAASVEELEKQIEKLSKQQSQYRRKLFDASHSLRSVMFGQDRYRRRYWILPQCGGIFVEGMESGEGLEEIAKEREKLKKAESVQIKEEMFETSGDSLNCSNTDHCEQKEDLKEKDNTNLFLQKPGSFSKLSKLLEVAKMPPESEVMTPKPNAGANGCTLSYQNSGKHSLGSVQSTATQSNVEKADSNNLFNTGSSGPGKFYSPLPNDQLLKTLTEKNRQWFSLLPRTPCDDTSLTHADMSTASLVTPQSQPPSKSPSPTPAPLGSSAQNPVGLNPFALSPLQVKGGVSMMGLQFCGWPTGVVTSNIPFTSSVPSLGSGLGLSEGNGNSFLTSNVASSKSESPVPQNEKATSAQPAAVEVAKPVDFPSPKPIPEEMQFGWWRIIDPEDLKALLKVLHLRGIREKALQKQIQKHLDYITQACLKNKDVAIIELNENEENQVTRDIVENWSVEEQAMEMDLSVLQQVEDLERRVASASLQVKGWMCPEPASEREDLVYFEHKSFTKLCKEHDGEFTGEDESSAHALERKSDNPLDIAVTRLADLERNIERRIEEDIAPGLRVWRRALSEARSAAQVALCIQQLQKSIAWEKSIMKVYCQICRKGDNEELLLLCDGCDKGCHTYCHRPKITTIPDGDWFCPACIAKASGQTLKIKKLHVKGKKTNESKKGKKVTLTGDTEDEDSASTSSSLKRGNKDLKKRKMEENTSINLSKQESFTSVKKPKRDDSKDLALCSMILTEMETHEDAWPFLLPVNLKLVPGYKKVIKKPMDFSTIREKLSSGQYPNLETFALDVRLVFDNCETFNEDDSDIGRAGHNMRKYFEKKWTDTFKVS
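Protein-peptide AlphaScreen: BAZ2B 50 nM, b-H3K14Ac 50 nM, 1x PBS pH 7.4 + 0.01% Tween-20. Preincubation 30 min RT; cpd 30 min RT (top 110 uM); beads 20 min RT, light-protected.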
CtBP-E1A inh: blocks the CtBP interaction with E1A; AlphaScreen GST-E1A/His-CtBP binding, 1536-well; hits give low values; activity change, % (no concentration beside the values); 0.49% of 340,000 active; AID 651724; in the data active = activity change below about -65%; inconclusive = mostly about -30% to -63%; note: % is set by controls: 0 for no effect and ±100 for the full control effect
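In 5 uL wells, 23 nL compound meets equimolar GST-E1A and His-CtBP (5X stock 125 nM each) for 2 h, 37 °C. Beads (5X, 50 ug/mL) then 1 h, 37 °C, dark.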
HP1b chromo inh: HP1-beta chromodomain-methylated histone interaction inhibition; P83916; AlphaScreen HP1-beta / biotin-H3K9me3 peptide binding; Potency, µM (titrated, usually from 114 µM), for inactives: top-dose activity change, negative = inhibition, hits mostly inhibitors; 0.56% of 390,000 active; AID 540317; note: potency is the fitted concentration of half-maximal effect; nearly all actives have a fitted effect of over 70% in size
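Compound inhibition of the preformed complex between 50 nM HP1-beta and 50 nM biotinylated H3K9me3 peptide was read by AlphaScreen. Buffer was PBS pH 7.4 with 0.01% Tween-20. Incubations ran 30 min at room temperature, with 10 ug/mL donor/acceptor beads.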
G9a block: inhibitors of human histone lysine methyltransferase G9a; Q96KQ7; G9a H3K9 monomethylation, AlphaScreen, 2 h; Potency, µM (doses to about 102 µM), for the others: top-dose activity, negative = inhibition, actives largely listed as inhibitors; 8.8% of 350,000 active; AID 504332; note: potency is the fitted concentration of half-maximal effect; % is set by controls: 0 for no effect and ±100 for the full control effect; nearly all actives have a fitted effect of over 75% in size
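Using a bead-based AlphaScreen, monomethylated H3K9 product from 2 h room-temperature reactions (G9a 20 nM, peptide 500 nM, SAM 20 uM) was detected with 0.5 ug/mL rabbit anti-H3K9me1 antibody.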
Six1-Eya2 inh: Six1/Eya2 interaction inhibition | AlphaScreen GST-Six1/His-Eya2 binding, biochemical; hits give low values | activity change, % (test concentration not listed) | 0.56% of 360,000 active; in the data active = activity change below about -65%; inconclusive = mostly about -30% to -63%; note: % is set by controls: 0 for no effect and ±100 for the full control effect
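AlphaScreen with GST-Six1 and His-Eya2 (5X mix: 250 nM and 500 nM), glutathione donor and nickel acceptor beads; buffer 50 mM Tris pH 8.0, 300 mM NaCl, 1 mM TCEP; 1 h at 37 C in the dark.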
JMJD2A Tudor inh: inhibitors of human JMJD2A Tudor domain. O75164. 4.4% of 390,000 active. Potency, µM (highest dose often 114 µM), inactives show at the top dose activity change, negative = inhibition, hits mostly inhibitors. AlphaScreen JMJD2A-Tudor / H3K4me3 peptide binding; note: potency is the fitted concentration of half-maximal effect; % is set by controls: 0 for no effect and ±100 for the full control effect; nearly all actives have a fitted effect of over 50% in size
* = called active by the depositor; ? = inconclusive; . = no result shown; ! = not active in a repeat; [ ] = another dose, or the depositor's remark. Unless noted, calls come from the whole dose curve; as a rule, active = well fitted inhibition curve with a large enough effect; inconclusive = small, poorly fitted or top-dose-only effect; inactive = no such curve, though single readings can be large or run the other way.

SMILES	BAZ2B block	CtBP-E1A inh	HP1b chromo inh	G9a block	Six1-Eya2 inh	JMJD2A Tudor inh
CN(C)c1ccc(CN(CC2CCCO2)C(=O)c2ccc(Br)cc2)cc1 (configuration not stated)	39.8µM*	.	?	14.1µM*	.	50.1µM*
COc1ccc(-c2cnc(C)o2)cc1S(=O)(=O)Nc1ccc(C)c(F)c1	?	.	-9.5%	-6.2%[59 µM]	.	-32.8%
COC(=O)c1cc2oc3ccccc3c2n1Cc1cccc(C)c1	58.6%	.	99.0%	66.5%[59 µM]	.	32.4%
COc1cc(C(Nc2ccccn2)c2ccc3ccc(C)nc3c2O)cc(OC)c1O (configuration not stated)	50.1µM*	-6.0	?	?	?	50.1µM*
Cc1ccc(-c2cc[n+](Cc3ccccc3)cc2)cc1	-17.3%	1.5	-7.6%	-1.2%	2.4	?
COc1ccc(C=C2SC(=S)N(CCCC(=O)Nc3ccc(C(=O)O)c(O)c3)C2=O)cc1OC	.	-20.1	.	.	-23.0	.
COc1ccc(-c2nc3ccc(NC(=O)CO)cc3c(=O)n2Cc2cccc(Cl)c2)cc1COc1ccc(NC(C)=O)cc1	.	.	-17.3%	.	.	56.2µM*
Nc1nc(-c2cccc(NS(=O)(=O)c3ccccc3)c2)cs1	?	-24.0	-16.3%	44.7µM*	-19.0	?
O=C(NC(=S)Nc1ccc(N2CCOCC2)c(Cl)c1)c1sc2ccccc2c1Cl	-35.3%	3.5	5.0%	1.26µM*	-8.5	-11.0%
COc1cc(OC)cc(C(=O)Nc2cc(-c3nc4cc(Cl)ccc4o3)ccc2Cl)c1	-9.9%	.	13.4%	-4.5%[59 µM]	.	-10.8%
COc1ccc(-c2cc(C(F)F)n3ncc(C(=O)Nc4cc(C)on4)c3n2)cc1	79.4µM*	-5.5	9.7%	.	6.6	-6.9%
O=S1(=O)CCN(CCCc2ccccc2)CC1	.	0.0	.	.	22.8	.
CCCS(=O)(=O)N1CCN(CCCc2ccccc2)CC1	79.4µM*	21.9	?	10µM*	2.5	5.62µM*
C=CCn1c(SCC(=O)c2ccc(O)c(O)c2)nnc1-c1ccccc1OC	50.1µM*	-0.5	26.2%	5.01µM*	-4.0	?
CCN1CCN(c2ccc(N=Cc3ccccc3O)cc2)CC1	-32.4%	5.3	18.4%	50.1µM*	-7.1	-5.7%
Cc1ccc(C)c(CN2C(=O)C3CCCN3c3ccc(C#N)cc32)c1 (configuration not stated)	1.2%	-7.5	44.9%	?	1.2	5.3%
CCOC(=O)c1ccc(N2C(=O)c3n[nH]c(-c4ccco4)c3C2c2ccc(F)cc2)cc1 (configuration not stated)	.	.	-13.7%	11.2µM*	.	?
CCN(CC)CCOC(=O)C1(C2CCCCC2)CCCCC1	?	-23.8	11.3%	33.6µM*!	-4.7	-31.7%
Cc1cccc(N2CCN(C(c3ccccc3)c3nnc(-c4ccccc4Cl)o3)CC2)c1C (configuration not stated)	0.0%	.	23.1%	-4.5%[59 µM]	.	7.5%
O=C(COC(=O)c1ccccc1O)Nc1ncc(Cl)cc1Cl	50.1µM*	-4.9	-10.5%	35.5µM*	-17.9	?
CN(C)CCCN=Cc1c(O)n(Cc2ccccc2)c(=O)c2ccccc12	-16.7%	-7.2	-20.0%	-63.3%[59 µM]	-19.0	?
N#CCCN(Cc1ccccc1)C(=S)NC(=O)c1ccccc1	-31.9%	1.0	14.8%	?	1.9	?
NC(=O)CSc1nnc(-c2ccccn2)n1N	22.4µM*	.	30.0%	-7.4%	-6.5	70.8µM*
CCOc1ccccc1NC(=O)c1c(NCc2sccc2C)sc2c1CCCCC2	?	.	3.9%	10µM*	.	?
O=C(c1ccccc1)c1cc2c(cc1[N+](=O)[O-])OCCO2	?	-4.3	15.3%	?	-9.6	-8.2%
SMILES	BAZ2B block	CtBP-E1A inh	HP1b chromo inh	G9a block	Six1-Eya2 inh	JMJD2A Tudor inh
O=C(Cc1csc(NC(=O)Nc2ccc(Cl)cc2)n1)NCc1ccccn1	-7.6%	-1.1	18.9%	44.7µM*	-8.1	-20.7%
CCOC(=O)Cc1csc(NC(=O)c2sc3nc4ccc(CC)cc4cc3c2N)n1	-2.4%	18.3	18.7%	-43.6%	-9.3	-30.0%
COc1cccc(-n2c(-c3ccco3)nc3c(cnn3-c3ccc(C)cc3)c2=O)c1	.	.	-3.4%	-15.7%[59 µM]	.	-28.7%
O=C1Nc2ccccc2C1Cc1ccc(Br)cc1 (configuration not stated)	-0.2%	.	24.0%	-21.6%[59 µM]	.	-11.9%
Cc1cc(SCNC(=O)c2ccccc2)ncn1	-38.7%	15.5	?	?	5.6	28.2µM*
Cc1ccc(NC(=O)CCc2nc(-c3ccccc3F)no2)c(C)c1	-2.4%	.	30.5%	-24.5%[59 µM]	.	-18.4%
COc1ccc(N2CCN(C(=O)c3nc(-c4ccc(Cl)cc4)n4c3CCCCC4)CC2)cc1	44.7µM*	.	?	11.2µM*	.	35.5µM*
C#CCOCCOCCOCCNc1nc(N2CCN(C(=O)[C@H](Cc3ccc(O)cc3)n3cc([C@@H](N)CC(C)C)nn3)CC2)nc(N2CCN(C(=O)[C@H](Cc3ccc(O)cc3)n3cc([C@@H](N)CC(C)C)nn3)CC2)n1	50.1µM*	.	.	-102.3%[59 µM]	.	.
S=c1[nH]nc(COc2ccccc2)n1/N=C/c1ccc(Cl)cc1	-16.5%	-5.5	-5.9%	7.08µM*	-11.3	-31.5%
CCOC(=O)CC(NC(=O)CCc1c(C)nc2c(c(C)nn2-c2ccc(C)c(C)c2)c1C)c1ccc(C)cc1 (configuration not stated)	-2.6%	.	33.8%	-34.6%[59 µM]	.	-14.8%
Cc1ccc(CN2C(=O)c3ccccc3C2C(=O)NC2CCCCCC2)cc1 (configuration not stated)	0.5%	.	36.9%	-0.4%[59 µM]	.	2.4%
Cc1cccn2c(=O)c(C=O)c(Nc3ccccc3)nc12	-17.2%	6.7	22.9%	44.7µM*	-8.2	-14.4%
COC(=O)c1cc(NC(=O)c2ccc(OC)cc2)c(=O)oc1C	-2.3%	.	0.8%	-26.4%	5.3	-15.8%[11.4 µM]
Cc1sc2nc(CSCC(=O)Nc3c(F)cccc3F)[nH]c(=O)c2c1C	8.7%	1.0	38.2%	14.6%[2.33 µM]	0.4	-12.4%
COc1cc(OC)c(OC)cc1CN1CCN(c2ccccc2OC)CC1	?	-6.5	?	?	-2.8	3.16µM*
CCOC(=O)c1ccccc1OC(=O)CS(=O)c1ccccc1[N+](=O)[O-] (configuration not stated)	-34.8%	-0.4	38.8%	39.8µM*	3.9	-13.3%
O=C(NNc1ccc(Cl)cc1)c1cccs1	-18.6%	1.2	19.3%	10µM*	2.4	-30.3%
CC(C)c1nnc(NC(=O)c2nc(S(=O)(=O)Cc3ccccc3)ncc2Cl)s1	50.1µM*!	1.2	3.6%[57 µM]	8.91µM*	-16.8	-24.5%
N#Cc1ccccc1S(=O)(=O)N1CCN(C(=O)c2cc3c(s2)CCC3)CC1	?	0.0	-17.2%	35.5µM*	-2.0	?
Cc1c(NC(=O)c2ccc(-c3ccc(F)cc3)o2)cccc1-c1nc2ncccc2o1	-32.3%	.	35.9%	-24.5%[59 µM]	.	-19.9%
COc1ccccc1NC(=O)CN1CCN(CC(=O)Nc2ccc(OCc3ccccc3)cc2)CC1	-34.2%	-7.9	1.8%	35.5µM*	-3.7	-26.8%
